# In the OligoGym collection:
# Assays:
# Assay in all cases: pooled miR-30 sensor sort-seq; sequence = guide strand
# Settings in all cases: shRNA
# [1] = target: HAX1
# [2] = target: HBB
# [3] = target: HBA2
# [4] = target: HBA1
# [5] = target: HDGF
# [6] = target: HCK
# [7] = target: HCST
# [8] = target: HBQ1
# Further: reference of the scale not given here.
sequence,measurement,setting,value
TTACTGTAGTCTCTGTCCGGCC,sensor-assay potency score (higher = more potent),[1],-0.884
ATCAGGAGTGGACAGATCCCCA,sensor-assay potency score (higher = more potent),[2],-1.55
TTTATTCAAAGACCAGGAAGGG,sensor-assay potency score (higher = more potent),[3],-0.785
TCAAAGACCACGGGGGTACGGG,sensor-assay potency score (higher = more potent),[4],-0.714
AAGACCAGGAAGGGCCGGTGCA,sensor-assay potency score (higher = more potent),[3],-1.15
AAGGGGCAAGAAGCATGGCCAC,sensor-assay potency score (higher = more potent),[4],-1.79
TTGGGAGGCCCAGCGGGCAGGA,sensor-assay potency score (higher = more potent),[3],-2
TACTAGGTCATCAAAGCCGAAG,sensor-assay potency score (higher = more potent),[1],-1.1
TTCAAAGACCACGGGGGTACGG,sensor-assay potency score (higher = more potent),[4],-1.1
TGGCTTAGGAGCTTGAAGTTGA,sensor-assay potency score (higher = more potent),[3],-0.42
ACGGGGGTACGGGTGCAGGAAG,sensor-assay potency score (higher = more potent),[4],-2.14
AGGGCCGGTGCAAGGAGGGGAG,sensor-assay potency score (higher = more potent),[3],-1.98
TGCAAGGAGGGGAGGAGGGCCC,sensor-assay potency score (higher = more potent),[3],-1.68
TTCCACACAGCTCTTTTTCTGG,sensor-assay potency score (higher = more potent),[5],-0.811
TTTGAGAATGTATTGCCTCCGA,sensor-assay potency score (higher = more potent),[6],-0.315
TGATGTTGTAGAGCTCCTCTGG,sensor-assay potency score (higher = more potent),[6],-0.148
TTTGCCATCTTCTTGGGCGGGG,sensor-assay potency score (higher = more potent),[7],0.0264
TTCTTCTCCAGCTTGAGGGATT,sensor-assay potency score (higher = more potent),[6],-0.963
TTGTTGTAGGTGGCCATCCAGA,sensor-assay potency score (higher = more potent),[6],-1.38
TAGTGGTCTCGCTATCCCGGAT,sensor-assay potency score (higher = more potent),[6],-0.53
TAGAACTGAAATCATCTACGGT,sensor-assay potency score (higher = more potent),[5],-0.169
ATGAGCAGCGATGCCACCGCAT,sensor-assay potency score (higher = more potent),[7],-1.5
TTCCCTTCCAAATCACAGCTGT,sensor-assay potency score (higher = more potent),[6],0.224
TTTGACCAGCTTGTCATGCTGC,sensor-assay potency score (higher = more potent),[6],0.268
TTAGTGGTCTCGCTATCCCGGA,sensor-assay potency score (higher = more potent),[6],-1.31
TCTGGTGACAACACTGAGGGGG,sensor-assay potency score (higher = more potent),[5],0.602
TTCTTTTCCACCTCCATAGGAA,sensor-assay potency score (higher = more potent),[5],-0.534
TGTTGATGTAGACTTTGCCATC,sensor-assay potency score (higher = more potent),[7],-1.89
TAGACGCCGACGTTGCTGCCCA,sensor-assay potency score (higher = more potent),[8],-0.72
TTTCTCGTTCTTCTCCTTGGCT,sensor-assay potency score (higher = more potent),[5],-0.305
